Results filed as inconclusive are left out. Calls of active or inactive are those of the source. Calls come from the whole dose curve; as a rule, active = well fitted curve in the direction sought with a large enough effect; inconclusive = small, poorly fitted or top-dose-only effect, or another doubt; inactive = no such curve, though single readings can be large; an effect the other way counts as inactive or inconclusive.
Legend:
[1] = system: Zika virus NS2B-NS3 protease (linked construct); test: Primary screen NINDS Rhodamine qHTS for Zika virus inhibitors (AID 1347160); note: % is set by controls: 0 for no effect and ±100 for the full control effect; nearly all actives have a fitted effect of over 55% in size
In short: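 In 10 mM Tris-HCl pH 8.0 containing 0.01% Tween 20, linked NS2B-NS3 protease (25 nM final) is exposed to test compounds for 15 min. Cleavage of 1.5 microM Rhodamine110 substrate is tracked by fluorescence over 15 min.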

[2] = biological target: Calcium and integrin-binding protein 1 (Homo sapiens) (UniProt Q99828); test: Primary qHTS for Identification of Calcium Integrin Binding Protein 1 (CIB1) Competitor (AID 1508620);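 note: GST tagged CIB1 binding a fluorescein labelled alphaIIb integrin peptide tracer; top concentration of the series differs between compounds; % is set by controls: 0 for no effect and ±100 for the full control effect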
In short: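 Fluorescence polarization competition: CIB1-GST (1 uM final) preincubated with compound 15 min at room temperature, then FITC-labeled alphaIIb peptide (100 nM final) added for another 15 min. Polarization read at Ex 480/Em 540.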

[3] = Primary qHTS for inhibitors of nuclear receptor binding SET domain protein 2 (NSD2) in an isogenic RCH-ACV NSD2 p.E1099K mutant (9B) (AID 1645876); note: nearly all actives have a fitted effect of over 70% in size; note: potency is the fitted concentration of half-maximal effect
[4] = Primary qHTS for inhibitors of nuclear receptor binding SET domain protein 2 (NSD2) in an RCH-ACV wild type WT cells (2C) (AID 1645877); note: nearly all actives have a fitted effect of over 70% in size; note: potency is the fitted concentration of half-maximal effect
[5] = biological target: Glutathione peroxidase 1 (Homo sapiens) (UniProt P07203); test: Primary qHTS Assay for Inhibitors of Recombinant Selenoprotein Glutathione Peroxidase 1 (GPX1) (AID 1845191); note: nearly all actives have a fitted effect of over 65% in size
In short: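 Recombinant GPX1 (10 nM final) was preincubated with compound for 30 min at room temperature, then reacted with 1 mM GSH, 0.5 mM CHP, 0.5 mM NADPH and 100 nM glutathione reductase; NADPH fluorescence (340/450 nm) was read at 0 and 15 min.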

[6] = biological target: Phospholipid hydroperoxide glutathione peroxidase GPX4 (Homo sapiens) (UniProt P36969); test: Primary qHTS Assay for Inhibitors of Recombinant Selenoprotein Glutathione Peroxidase 4 (GPX4) (AID 1845192); note: % is set by controls: 0 for no effect and ±100 for the full control effect; nearly all actives have a fitted effect of over 65% in size
In short: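 GR-coupled readout: 100 nM GR, 1 mM GSH, 0.5 mM NADPH; NADPH fluorescence (ex 340/em 450 nm) read at t=0 and after 15 min RT. GPX4 200 nM, preincubated 30 min with compound; substrate 0.5 mM CHP.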

[7] = biological target: Luciferin 4-monooxygenase (Photinus pyralis) (UniProt P08659); test: Primary firefly luciferase (FLuc) qHTS assay for identification of artifact compounds. (AID 1845220); conditions: outcome: dose series up to 54.1 µM unless noted; note: nearly all actives have a fitted effect of over 60% in size
In short: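 In this counter-screen for luciferase artifacts, test compounds met substrate (10 uM each luciferin and ATP) before 10 nM enzyme started the reaction. Light output was measured 5 min later.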

[8] = Primary fluorescence-based thiol-reactive (MSTI) qHTS assay for identification of artifact compounds. (AID 1845221);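 note: thiol-reactive compounds lower the probe fluorescence signal; nearly all actives have a fitted effect of over 65% in size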
In short: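 Compounds were incubated 1 h at room temperature in the dark with the MSTI probe (4 uM) in PBS pH 7.4, 2% DMSO. Signals were normalized between Acetyl-MSTI and MSTI.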

[9] = system: Nanoluciferase (engineered Oplophorus gracilirostris luciferase); test: Primary Nanoluciferase (NLuc) qHTS assay for identification of artifact compounds. (AID 1845222);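 note: NLuc secreted into diluted conditioned medium of S16 cells; 0% = DMSO and -100% = no enzyme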
In short: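 Using secreted nanoluciferase in S16 culture medium (0.22 um filtered, 1:55 dilution), compounds were preincubated 15 min at RT. Signal was generated with Nano-Glo reagent (1:100) over 5 min.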

[10] = Primary redox qHTS assay for identification of artifact compounds. (AID 1845223);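 note: 0% = DMSO and 100% = reference compound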
In short: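 Amplex Red (25 uM) and HRP (250 mU/mL) in HBSS, with compounds for 15 min, then 250 uM DTT for 30 min, room temperature, dark. Fluorescence 525/598 nm read; normalized to DMSO and 10 uM DA3003; Hill fit.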

HaCat = test: Cytotoxic Profiling of Annotated Libraries Using Quantitative High-Throughput Screening (AID 1296008); conditions: Five cell lines viability, CellTiter-Glo ATP luminescence, 48-72 h; max response: active compounds read low; note: nearly all actives have a fitted effect of over 60% in size; for max response: % is set by controls: 0 for no effect and ±100 for the full control effect
In short: (§1)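 Compounds were pin-transferred onto cells and incubated 48 or 72 hr at 37 degree Celsius, 95% humidity. CellTiter-Glo was added, plates sat 10 min at room temperature, then ATP-coupled luminescence was imaged as the viability read-out.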

KB-3-1 = test: as above; conditions: Five cell lines viability, CellTiter-Glo ATP luminescence, 48-72 h; max response: active compounds read low
In short: as §1

CASKI = test: Primary qHTS to identify gynecologic anti-cancer compounds using libraries of approved drugs and bioactive compounds (AID 1345084); conditions: Gynecologic cancer cell panel viability, ATPlite luminescence, 48 h; series mostly up to 57.5 µM; note: % is set by controls: 0 for no effect and ±100 for the full control effect; nearly all actives have a fitted effect of over 55% in size
In short: (§2)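 Luminescence from the ATPlite ATP-monitoring reagent indicates viable cell number; lower signal means cytotoxicity. Cells received compound 16 h after seeding and were exposed for 48 h across five concentrations.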

JEG-3 = test: as above; conditions: Gynecologic cancer cell panel viability, ATPlite luminescence, 48 h; series mostly up to 57.5 µM
In short: as §2

OV90 = test: as above; conditions: Gynecologic cancer cell panel viability, ATPlite luminescence, 48 h; series mostly up to 57.5 µM
In short: as §2

[11] = system: Zika virus NS2B-NS3 protease (unlinked complex); test: Primary screen GU Rhodamine qHTS for Zika virus inhibitors: Unlinked NS2B-NS3 protease assay (AID 1347159); note: % is set by controls: 0 for no effect and ±100 for the full control effect; nearly all actives have a fitted effect of over 60% in size
In short: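 Percent inhibition derives from the 15-min fluorescence change (ex 480, em 540 nm), normalized to no-enzyme and no-inhibitor wells. Reactions contained 25 nM NS2B-NS3 complex and 1.5 microM substrate in 10 mM Tris-HCl pH 8.0.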

[12] = P-glycoprotein substrates identified in KB-8-5-11 adenocarcinoma cell line, qHTS therapeutic library screen (AID 1346987); note: nearly all actives have a fitted effect of over 65% in size; note: potency is the fitted concentration of half-maximal effect
In short: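 P-gp-mediated resistance screen: KB-8-5-11 cells treated 72 h with compounds in dose-response. CellTiter-Glo viability.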

Sequence of Phospholipid hydroperoxide glutathione peroxidase GPX4 (Homo sapiens) (P36969 whole entry, looked up): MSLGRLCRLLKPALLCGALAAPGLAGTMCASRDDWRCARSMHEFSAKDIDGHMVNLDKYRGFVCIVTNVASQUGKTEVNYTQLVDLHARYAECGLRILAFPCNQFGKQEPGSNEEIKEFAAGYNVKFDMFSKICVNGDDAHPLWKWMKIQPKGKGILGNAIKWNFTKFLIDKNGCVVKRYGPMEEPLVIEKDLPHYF
Sequence of Calcium and integrin-binding protein 1 (Homo sapiens) (Q99828 whole entry, looked up): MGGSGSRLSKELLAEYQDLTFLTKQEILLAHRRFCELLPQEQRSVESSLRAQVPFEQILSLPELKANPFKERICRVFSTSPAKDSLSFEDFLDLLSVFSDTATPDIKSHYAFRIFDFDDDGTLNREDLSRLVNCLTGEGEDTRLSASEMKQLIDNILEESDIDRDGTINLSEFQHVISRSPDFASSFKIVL
Sequence of Glutathione peroxidase 1 (Homo sapiens) (P07203 whole entry, looked up): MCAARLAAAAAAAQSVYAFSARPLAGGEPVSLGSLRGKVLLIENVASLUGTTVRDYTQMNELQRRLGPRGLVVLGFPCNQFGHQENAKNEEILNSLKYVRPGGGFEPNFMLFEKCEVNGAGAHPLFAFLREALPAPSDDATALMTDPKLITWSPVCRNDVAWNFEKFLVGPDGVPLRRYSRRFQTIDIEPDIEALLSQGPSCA

CCCCCn1cc(C(=O)C2C(C)(C)C2(C)C)c2ccccc21
inactive: Potency [1] | Potency [2] | Potency [3] | Potency [4] | Potency [5] | Potency [6] | outcome [7] | Potency [8] | Potency [9] | Potency [10] | outcome (HaCat) | max response (KB-3-1) 5.27% | Potency (CASKI) | Potency (JEG-3) | Potency (OV90)

C[C@H]1CN(Cc2ccc(CC(=O)N3CCC(Nc4cccc(F)c4)CC3)cc2)CCN1
inactive: Potency [11] | Potency [1] | Potency [2] | Potency [5] | Potency [6] | outcome [7] | Potency [8] | Potency [9] | Potency [10] | max response (KB-3-1) -18.3% | Potency (CASKI) | Potency (JEG-3) | Potency (OV90)

CCOC(=O)C1(CCc2ccccc2)CCN(Cc2ccc(NC(C)=O)cc2)CC1
inactive: Potency [11] | Potency [1] | Potency [5] | Potency [6] | outcome [7] | Potency [8] | Potency [9] | Potency [10] | max response (HaCat) 1.98% | max response (KB-3-1) -17.7% | Potency (CASKI) | Potency (JEG-3) | Potency (OV90)

C=C(CO)[C@@]12O[C@@H]1[C@@]1(C)C(=CC2=O)CC[C@@H](O)[C@@H]1C
active: Potency [12] 13 µM | Potency [3] 12.9 µM | Potency [4] 12.9 µM
inactive: Potency [11] | Potency [1] | Potency [2] | Potency [5] | Potency [6] | outcome [7] | Potency [8] | Potency [9] | Potency [10] | outcome (HaCat) | Potency (CASKI) | Potency (JEG-3)

CC(C)OC(=O)c1ccnc2cc(C(OCCN3CCCCC3)c3ccccc3Cl)sc12 (centres undefined)
active: Potency [12] 20.6 µM | Potency [3] 14.5 µM | Potency [4] 18.3 µM
inactive: Potency [11] | Potency [1] | Potency [2] | Potency [5] | Potency [6] | outcome [7] | Potency [8] | Potency [9] | outcome (HaCat) | Potency (CASKI) | Potency (JEG-3)

CCOC(=O)c1ccnc2cc(C(OCCN3CCCCC3)c3ccccc3Cl)sc12 (centres undefined)
inactive: Potency [12] | Potency [11] | Potency [1] | Potency [2] | Potency [5] | Potency [6] | outcome [7] | Potency [8] | Potency [9] | Potency [10] | outcome (HaCat) | max response (KB-3-1) 5.4%
active: Potency [3] 23 µM | Potency [4] 20.5 µM
